Measurements published in the supplement of paper PMC10849652.
About 8,800 targets were measured; listed, in parts, are those with a hit and a random draw of the rest. About 0.5% of all pairs of compound and target were hits.

Columns and labels:
Assay in all cases: log2 fold change, soluble protein after heating vs DMSO (PISA); higher = thermal stabilisation; K562 lysate, 10 uM; active = over 0.2 and 3.5 SD of the protein, either way, in both replicates (recomputed)
[1] = compound: C#Cc1cccc(Nc2ncnc3cc(OCCOC)c(OCCOC)cc23)c1 [erlotinib]
Summary of the method: (§1)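 Log-two fold change in thermal stability relative to solvent controls is reported from duplicates. For each sample, crude K562 extract from dounce-homogenised pellets in PBS pH 7.4 with 1 mM MgCl2, at 1 mg/mL protein, was treated with 10 μM compound for 30 min. Aliquots heated for 3 min across 48°C-58°C were pooled, brought to 0.5% NP-40 at 4°C and cleared at 21,000xg for 90 min. The supernatant was quantified by TMTpro 16plex LC-MS/MS with channel sums equalised.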

[2] = compound: C/C(=N\NC(=O)C1=CC(=CC=C1)S(=O)(=O)N2CCOCC2)/C3=C(C=CC(=C3)Cl)O
Summary of the method: as §1

[3] = compound: C1=CC(=CC=C1C2=NC3=C(N2)C=C(C=C3)C(=O)N)OC4=CC=C(C=C4)Cl
Summary of the method: as §1

[4] = compound: C1=CC2=C(C=CC(=C2)/C=C\3/C(=O)NC(=NCC4=CC=CS4)S3)N=C1
Summary of the method: as §1

[5] = compound: C1=CC2=NC=CN=C2C=C1/C=C/3\C(=O)NC(=O)S3
Summary of the method: as §1

[6] = compound: C1=CC=C(C=C1)C2=NC(=C(N2)C3=CC=NC=C3)C4=CC(=C(C=C4)Cl)O
Summary of the method: as §1

[7] = compound: C1=CC=C2C(=C1)C3=NNC4=CC=CC(=C43)C2=O
Summary of the method: as §1

[8] = compound: C1CCN(C1)C(=O)NC2=CC=CC(=C2)NC3=NC=C(C(=N3)NCCC4=CN=CN4)Br
Summary of the method: as §1

[9] = compound: C1CN(CCC1(CC2=CC=C(C=C2)Cl)N)C3=NC=NC4=C3C=CN4
Summary of the method: as §1

[10] = compound: C1COCCN1CCN2C3=CC=CC=C3N=C2NC(=O)C4=CC(=CC=C4)[N+](=O)[O-] [IRAK-1-4 Inhibitor I]
Summary of the method: as §1

[11] = compound: C=CC(=O)N1CCC[C@@H](n2nc(-c3ccc(Oc4ccccc4)cc3)c3c(N)ncnc32)C1 [ibrutinib]
Summary of the method: as §1

[12] = compound: CC(=O)c1cnc2ccc(-c3cc(Cl)c(O)c(Cl)c3)nc2c1N[C@H]1CC[C@H](CN(C)C)CC1
Summary of the method: as §1

[13] = compound: CC(C)(C)Cn1c(N)nc2ccc(-c3[nH]c(C(C)(C)C)nc3-c3ccc(F)cc3)nc21 [ralimetinib]
Summary of the method: as §1

[14] = compound: CC(C)(O)CC(=O)NCCn1ccc2ncnc(Nc3ccc(Oc4cccc(C(F)(F)F)c4)c(Cl)c3)c21
Summary of the method: as §1

[15] = compound: CC(C)C1=C2N=C(C=C(N2N=C1)NCC3=CC=CC=C3)NCCCCCCN
Summary of the method: as §1

[16] = compound: CC1=C(C(CC(=O)N1)C2=CC=C(C=C2)C(F)(F)F)C(=O)NC3=C(C=C4C(=C3)C=NN4)F
Summary of the method: as §1

[17] = compound: CC1=C(C2=C(C=C1)C(=O)C3=CC=CC=C3N2CCCN)C
Summary of the method: as §1

[18] = compound: CC1=C(C=C(C=C1)NC(=O)C2=CC(=CC=C2)C(C)(C)C#N)NC3=CC4=C(C=C3)N=CN(C4=O)C
Summary of the method: as §1

[19] = compound: CC1=C(C=C(C=C1)NC(=O)C2=CC(=CC=C2)N(C)C)NC(=O)C3=CC=C(C=C3)O
Summary of the method: as §1

[20] = compound: CC1=CC=C(C=C1)SC2=C3C=C(SC3=CN=C2)C(=O)N
Summary of the method: as §1

Measured: log2 fold change

DDX20 (UniProt Q9UHI6)
inactive: [1] 0.021 | [2] 0.048 | [3] -0.054 | [4] -0.029 | [5] -0.005 | [6] 0.007 | [7] 0.022 | [8] 0.032 | [9] 0.042 | [10] -0.015 | [11] -0.01 | [12] 0.017 | [13] 0.029 | [14] -0.029 | [15] -0.03 | [16] -0.011 | [17] 0.004 | [18] -0.006 | [19] 0.044 | [20] 0.01

DFFB (UniProt O76075)
inactive: [1] -0.055 | [2] 0.062 | [3] 0.071 | [4] 0.048 | [5] 0.084 | [6] 0.047 | [7] 0 | [8] 0.013 | [9] -0.019 | [10] 0.008 | [11] 0.076 | [12] -0.01 | [13] 0.054 | [14] -0.068 | [15] -0.027 | [16] 0.044 | [17] 0.08 | [18] 0.033 | [19] -0.07 | [20] -0.039

CMIP (UniProt Q8IY22)
inactive: [1] 0.003 | [2] 0.05 | [3] -0.008 | [4] 0.055 | [5] 0.035 | [6] 0.023 | [7] -0.067 | [8] -0.001 | [9] -0.023 | [10] -0.011 | [11] 0.057 | [12] 0.024 | [13] 0 | [14] 0.004 | [15] -0.011 | [16] 0.001 | [17] -0.021 | [18] 0 | [19] 0.029 | [20] 0.004

DNAJC1 (UniProt Q96KC8)
inactive: [1] -0.018 | [2] -0.011 | [3] -0.159 | [4] -0.053 | [5] 0.032 | [6] -0.044 | [7] -0.039 | [8] -0.011 | [9] 0.017 | [10] 0.013 | [11] -0.018 | [12] 0.018 | [13] -0.007 | [14] -0.048 | [15] -0.014 | [16] 0.019 | [17] 0.019 | [18] -0.009 | [19] 0.032 | [20] 0.011

COQ9 (UniProt O75208)
inactive: [1] -0.015 | [2] -0.075 | [3] -0.001 | [4] 0.041 | [5] 0.046 | [6] 0 | [7] -0.029 | [8] -0.02 | [9] 0.029 | [10] -0.011 | [11] 0.104 | [12] 0.023 | [13] 0.015 | [14] -0.008 | [15] -0.036 | [16] 0.017 | [17] 0.007 | [18] -0.024 | [19] 0.037 | [20] 0

DMXL1 (UniProt Q9Y485)
UniProt Q9Y485, sequence (Q9Y485 whole entry, looked up): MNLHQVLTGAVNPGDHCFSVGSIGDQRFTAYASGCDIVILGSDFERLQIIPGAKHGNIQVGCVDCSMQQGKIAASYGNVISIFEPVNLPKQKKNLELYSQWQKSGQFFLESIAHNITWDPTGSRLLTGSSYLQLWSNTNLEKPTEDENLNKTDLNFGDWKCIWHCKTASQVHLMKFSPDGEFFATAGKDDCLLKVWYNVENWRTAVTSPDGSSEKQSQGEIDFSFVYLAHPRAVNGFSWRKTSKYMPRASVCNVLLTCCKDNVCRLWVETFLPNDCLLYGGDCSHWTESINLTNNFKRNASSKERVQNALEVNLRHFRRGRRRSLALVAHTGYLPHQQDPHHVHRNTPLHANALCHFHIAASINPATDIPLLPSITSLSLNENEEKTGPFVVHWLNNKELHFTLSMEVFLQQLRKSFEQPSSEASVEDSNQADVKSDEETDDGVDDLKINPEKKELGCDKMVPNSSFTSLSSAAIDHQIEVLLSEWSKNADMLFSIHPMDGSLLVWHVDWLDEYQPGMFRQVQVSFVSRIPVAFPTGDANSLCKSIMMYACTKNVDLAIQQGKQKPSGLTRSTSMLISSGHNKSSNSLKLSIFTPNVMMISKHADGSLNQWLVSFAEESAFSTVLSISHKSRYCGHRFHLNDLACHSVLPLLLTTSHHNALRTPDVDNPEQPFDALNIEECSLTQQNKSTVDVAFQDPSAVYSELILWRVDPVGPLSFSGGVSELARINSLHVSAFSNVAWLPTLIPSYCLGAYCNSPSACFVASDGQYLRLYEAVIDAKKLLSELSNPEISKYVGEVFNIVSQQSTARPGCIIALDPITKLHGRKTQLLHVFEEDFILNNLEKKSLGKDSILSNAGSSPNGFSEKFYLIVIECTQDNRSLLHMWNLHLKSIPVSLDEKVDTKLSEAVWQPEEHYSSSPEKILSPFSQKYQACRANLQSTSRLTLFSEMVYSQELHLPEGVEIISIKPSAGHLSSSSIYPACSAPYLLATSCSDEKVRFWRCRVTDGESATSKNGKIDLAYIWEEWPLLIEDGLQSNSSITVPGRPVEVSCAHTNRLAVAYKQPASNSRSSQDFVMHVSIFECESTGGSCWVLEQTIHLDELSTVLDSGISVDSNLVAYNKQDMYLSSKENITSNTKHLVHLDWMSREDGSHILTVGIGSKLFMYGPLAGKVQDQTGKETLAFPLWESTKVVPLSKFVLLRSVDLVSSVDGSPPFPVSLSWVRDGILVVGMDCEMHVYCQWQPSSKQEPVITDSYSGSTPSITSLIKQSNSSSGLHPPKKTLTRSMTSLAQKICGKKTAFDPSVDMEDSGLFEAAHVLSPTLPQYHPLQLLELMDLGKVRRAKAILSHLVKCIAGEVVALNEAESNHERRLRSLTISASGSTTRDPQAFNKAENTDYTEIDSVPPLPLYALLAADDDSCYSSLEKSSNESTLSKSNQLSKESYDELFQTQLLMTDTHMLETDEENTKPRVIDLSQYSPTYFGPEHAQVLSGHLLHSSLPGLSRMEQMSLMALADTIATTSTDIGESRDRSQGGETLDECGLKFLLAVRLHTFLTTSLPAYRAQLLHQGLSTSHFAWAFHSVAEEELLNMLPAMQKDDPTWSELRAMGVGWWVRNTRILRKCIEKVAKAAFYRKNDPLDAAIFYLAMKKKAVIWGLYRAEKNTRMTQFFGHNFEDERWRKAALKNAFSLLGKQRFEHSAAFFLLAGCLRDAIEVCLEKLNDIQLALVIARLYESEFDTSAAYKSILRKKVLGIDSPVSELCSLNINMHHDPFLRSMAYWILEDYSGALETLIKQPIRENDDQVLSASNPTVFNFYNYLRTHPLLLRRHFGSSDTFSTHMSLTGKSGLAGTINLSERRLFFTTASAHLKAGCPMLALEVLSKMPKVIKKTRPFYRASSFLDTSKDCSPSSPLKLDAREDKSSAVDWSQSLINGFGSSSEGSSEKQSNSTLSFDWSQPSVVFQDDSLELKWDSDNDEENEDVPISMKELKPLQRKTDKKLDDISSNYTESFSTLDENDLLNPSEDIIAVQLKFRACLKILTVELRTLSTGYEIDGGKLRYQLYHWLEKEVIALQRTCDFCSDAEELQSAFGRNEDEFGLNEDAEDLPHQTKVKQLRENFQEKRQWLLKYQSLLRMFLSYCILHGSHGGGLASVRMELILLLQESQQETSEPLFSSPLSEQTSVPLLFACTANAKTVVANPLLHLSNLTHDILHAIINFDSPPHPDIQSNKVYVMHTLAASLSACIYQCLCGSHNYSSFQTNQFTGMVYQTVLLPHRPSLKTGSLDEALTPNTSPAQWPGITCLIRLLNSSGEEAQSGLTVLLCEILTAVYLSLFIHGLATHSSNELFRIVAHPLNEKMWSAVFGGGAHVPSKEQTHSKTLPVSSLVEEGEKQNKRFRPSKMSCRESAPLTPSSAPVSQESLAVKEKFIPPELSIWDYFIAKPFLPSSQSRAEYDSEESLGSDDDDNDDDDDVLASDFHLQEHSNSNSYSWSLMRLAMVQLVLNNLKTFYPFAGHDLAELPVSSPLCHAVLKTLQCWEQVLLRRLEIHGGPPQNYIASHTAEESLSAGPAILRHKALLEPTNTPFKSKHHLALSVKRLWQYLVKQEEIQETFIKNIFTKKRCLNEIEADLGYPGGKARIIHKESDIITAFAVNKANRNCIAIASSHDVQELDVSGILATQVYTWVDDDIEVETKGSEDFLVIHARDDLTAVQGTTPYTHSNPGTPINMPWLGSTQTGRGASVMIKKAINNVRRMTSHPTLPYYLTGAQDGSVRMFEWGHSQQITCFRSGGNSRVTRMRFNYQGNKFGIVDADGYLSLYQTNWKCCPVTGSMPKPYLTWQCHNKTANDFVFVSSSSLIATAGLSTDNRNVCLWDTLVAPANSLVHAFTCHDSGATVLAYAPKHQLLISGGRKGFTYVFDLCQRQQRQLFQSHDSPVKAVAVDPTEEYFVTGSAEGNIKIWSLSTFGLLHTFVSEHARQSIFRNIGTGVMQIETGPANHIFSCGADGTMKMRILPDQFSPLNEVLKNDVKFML
inactive: [1] 0.006 | [2] 0.016 | [3] -0.015 | [4] -0.017 | [5] -0.024 | [6] -0.008 | [7] -0.026 | [8] -0.013 | [9] -0.001 | [10] 0.016 | [11] -0.02 | [12] -0.025 | [13] 0.021 | [14] -0.012 | [15] 0.016 | [16] -0.001 | [17] -0.024 | [18] 0 | [19] 0.064 | [20] -0.026

DDX54 isoform 2 (UniProt Q8TDD1)
inactive: [1] -0.088 | [2] -0.36 | [3] -0.038 | [4] -0.035 | [5] -0.191 | [6] -0.001 | [7] -0.054 | [8] 0.069 | [9] 0.014 | [10] -0.058 | [11] -0.005 | [12] 0.006 | [13] 0.036 | [14] 0.023 | [15] -0.001 | [16] 0.02 | [17] -0.054 | [18] -0.054 | [19] -0.006 | [20] 0.013

DHCR7 (UniProt Q9UBM7)
inactive: [1] -0.051 | [2] 0.081 | [3] -0.153 | [4] -0.016 | [5] 0.033 | [6] -0.024 | [7] -0.019 | [8] -0.058 | [9] 0.075 | [10] 0.007 | [11] -0.026 | [12] 0.016 | [13] 0.071 | [14] -0.042 | [15] -0.018 | [16] 0.01 | [17] -0.007 | [18] -0.017 | [19] -0.011 | [20] -0.002

CMBL (UniProt Q96DG6)
UniProt Q96DG6, sequence (Q96DG6 whole entry, looked up): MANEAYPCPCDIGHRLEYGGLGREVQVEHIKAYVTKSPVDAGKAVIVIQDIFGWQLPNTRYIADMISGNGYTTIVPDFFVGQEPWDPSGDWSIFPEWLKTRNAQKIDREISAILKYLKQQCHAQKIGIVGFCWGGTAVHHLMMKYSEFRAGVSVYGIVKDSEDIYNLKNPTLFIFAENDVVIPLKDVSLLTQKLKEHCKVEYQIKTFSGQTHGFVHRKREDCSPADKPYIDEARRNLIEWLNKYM
inactive: [1] 0.026 | [2] 0.047 | [3] -0.03 | [4] -0.031 | [5] 0.01 | [6] -0.002 | [7] 0.045 | [8] 0.006 | [9] -0.002 | [10] 0.025 | [11] -0.059 | [13] 0.018 | [14] -0.009 | [15] -0.056 | [16] -0.082 | [17] 0 | [18] 0.014 | [19] -0.04 | [20] -0.011
active: [12] 0.22

CPT1A (UniProt P50416)
UniProt P50416, sequence (P50416 whole entry, looked up): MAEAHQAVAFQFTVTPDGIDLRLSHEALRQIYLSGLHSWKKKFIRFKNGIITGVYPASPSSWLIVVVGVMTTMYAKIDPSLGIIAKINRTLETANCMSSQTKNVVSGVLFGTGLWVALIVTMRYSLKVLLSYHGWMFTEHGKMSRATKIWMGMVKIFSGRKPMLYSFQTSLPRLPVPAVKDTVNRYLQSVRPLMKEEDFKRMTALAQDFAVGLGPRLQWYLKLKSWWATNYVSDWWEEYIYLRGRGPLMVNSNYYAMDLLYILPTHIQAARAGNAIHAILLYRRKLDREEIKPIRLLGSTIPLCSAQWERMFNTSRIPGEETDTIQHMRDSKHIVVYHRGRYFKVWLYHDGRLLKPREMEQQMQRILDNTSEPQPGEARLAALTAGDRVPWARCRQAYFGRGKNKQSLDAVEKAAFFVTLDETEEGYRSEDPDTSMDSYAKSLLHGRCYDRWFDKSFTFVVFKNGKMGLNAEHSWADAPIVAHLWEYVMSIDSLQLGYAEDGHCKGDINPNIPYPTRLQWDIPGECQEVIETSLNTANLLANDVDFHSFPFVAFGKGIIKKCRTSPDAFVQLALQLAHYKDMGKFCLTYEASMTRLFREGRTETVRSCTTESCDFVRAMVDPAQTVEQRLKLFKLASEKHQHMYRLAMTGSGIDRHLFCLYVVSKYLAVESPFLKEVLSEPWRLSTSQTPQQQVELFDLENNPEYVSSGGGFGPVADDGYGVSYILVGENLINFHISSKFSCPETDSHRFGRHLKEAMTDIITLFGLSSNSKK
inactive: [1] -0.029 | [2] -0.034 | [3] 0.01 | [4] -0.001 | [5] -0.05 | [6] 0.002 | [7] 0.011 | [8] -0.036 | [9] 0.024 | [10] -0.008 | [11] 0.042 | [12] -0.021 | [13] -0.016 | [14] 0.008 | [15] -0.026 | [16] -0.009 | [17] -0.041 | [18] -0.05 | [19] -0.008 | [20] 0.017

CSK (UniProt P41240)
active: [11] 0.891 | [18] 0.626
inactive: [1] 0.045 | [2] -0.025 | [3] -0.004 | [4] -0.028 | [5] -0.035 | [6] 0.031 | [7] 0.106 | [8] 0.107 | [9] 0.033 | [10] 0.053 | [12] 0.242 | [13] 0 | [14] 0.181 | [15] 0 | [16] -0.086 | [17] -0.04 | [19] -0.015 | [20] -0.054

CHML (UniProt P26374)
inactive: [1] -0.03 | [2] -0.031 | [3] 0.028 | [4] -0.026 | [5] -0.013 | [6] -0.021 | [7] -0.004 | [8] -0.033 | [9] -0.001 | [10] -0.012 | [11] -0.029 | [12] -0.017 | [13] -0.008 | [14] -0.004 | [15] -0.009 | [16] -0.012 | [17] 0 | [18] -0.003 | [19] -0.017 | [20] -0.006

CTNND1 isoform 3 (UniProt O60716)
UniProt O60716, sequence (O60716 whole entry, looked up): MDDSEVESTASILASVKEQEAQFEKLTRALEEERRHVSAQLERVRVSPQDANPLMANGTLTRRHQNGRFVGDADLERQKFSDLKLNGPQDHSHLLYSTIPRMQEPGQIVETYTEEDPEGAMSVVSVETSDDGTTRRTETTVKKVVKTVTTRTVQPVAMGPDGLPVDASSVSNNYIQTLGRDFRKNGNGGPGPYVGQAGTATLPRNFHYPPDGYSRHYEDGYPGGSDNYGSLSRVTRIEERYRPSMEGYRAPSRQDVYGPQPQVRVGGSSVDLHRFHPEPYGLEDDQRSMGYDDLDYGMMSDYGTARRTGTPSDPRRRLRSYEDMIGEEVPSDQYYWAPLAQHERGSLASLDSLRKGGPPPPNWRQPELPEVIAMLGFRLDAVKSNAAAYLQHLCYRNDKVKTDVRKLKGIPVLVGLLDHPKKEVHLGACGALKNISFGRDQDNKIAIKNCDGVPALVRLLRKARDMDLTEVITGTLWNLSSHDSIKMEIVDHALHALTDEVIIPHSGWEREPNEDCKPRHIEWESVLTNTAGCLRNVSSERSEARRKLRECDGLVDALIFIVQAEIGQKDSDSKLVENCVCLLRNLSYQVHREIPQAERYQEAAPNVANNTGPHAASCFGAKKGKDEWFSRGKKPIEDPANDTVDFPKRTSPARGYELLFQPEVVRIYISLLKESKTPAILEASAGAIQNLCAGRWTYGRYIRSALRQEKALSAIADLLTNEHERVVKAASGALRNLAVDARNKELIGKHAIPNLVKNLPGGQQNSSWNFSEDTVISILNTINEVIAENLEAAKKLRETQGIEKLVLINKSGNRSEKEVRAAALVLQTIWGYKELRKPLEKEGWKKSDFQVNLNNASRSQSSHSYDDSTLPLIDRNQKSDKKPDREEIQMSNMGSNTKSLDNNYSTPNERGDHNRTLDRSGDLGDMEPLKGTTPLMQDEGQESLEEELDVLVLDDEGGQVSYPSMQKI
inactive: [1] -0.002 | [2] -0.039 | [3] -0.024 | [4] -0.045 | [5] 0.003 | [6] 0.087 | [7] -0.093 | [8] 0.009 | [9] 0.022 | [10] 0.004 | [11] 0.01 | [12] 0.001 | [13] -0.058 | [14] -0.028 | [15] 0 | [16] 0.006 | [17] -0.036 | [18] -0.016 | [19] 0.032 | [20] -0.025

DHRS11 (UniProt Q6UWP2)
inactive: [1] 0.054 | [2] -0.017 | [3] -0.004 | [4] 0.017 | [5] -0.006 | [6] -0.015 | [7] -0.008 | [8] -0.041 | [9] 0.042 | [10] -0.02 | [11] 0.028 | [12] -0.008 | [13] 0.028 | [14] -0.014 | [15] 0.048 | [16] -0.005 | [17] -0.029 | [18] 0.007 | [19] 0.015 | [20] 0.03

DOCK7 (UniProt Q96N67)
inactive: [1] 0.078 | [2] 0.009 | [3] -0.045 | [4] -0.041 | [5] -0.126 | [6] 0.014 | [7] -0.023 | [8] -0.003 | [9] 0.016 | [10] 0.024 | [11] -0.117 | [12] -0.009 | [13] 0.077 | [14] -0.054 | [15] 0.021 | [16] 0.03 | [17] -0.078 | [18] 0.009 | [19] 0.065 | [20] -0.028

DHRS3 (UniProt O75911)
inactive: [1] 0.056 | [2] 0.08 | [3] 0.047 | [4] -0.008 | [5] -0.044 | [6] 0.03 | [7] -0.028 | [8] -0.007 | [9] 0.016 | [10] 0.046 | [11] 0.064 | [12] -0.07 | [13] 0.048 | [14] -0.023 | [15] 0.034 | [16] -0.001 | [17] -0.069 | [18] -0.015 | [19] -0.046 | [20] 0.045
